In PubChem BioAssay (EPA / NIEHS):
Activity calls are given as the source filed them. How the source made its calls: active means hit-call score of the fitted dose curve at least 0.9, where 1 is the maximum; inactive means score below 0.9.

experiment: APR_HepG2_P-H2AX_72hr: Apredica 72-hour HepG2 Assay for H2AX Phosphorylation (AID 2282916); conditions: imaging, actives raise or lower the signal
Procedure: APR_HepG2_72hr is a cell-based, multiplexed-readout assay that uses HepG2, a human liver cell line, with measurements taken at 72 hours after chemical dosing in a 384-well plate.APR_HepG2_P-H2AX_72hr is one of 10 assay component(s) measured or calculated from the APR_HepG2_72hr assay. It is designed to make measurements of dna content, a form of viability reporter, as detected with fluorescence intensity signals by HCS Fluorescent Imaging technology.Data from the assay component APR_HepG2_P-H2AX_72hr was analyzed into 1 assay endpoint. This assay endpoint, APR_HepG2_P-H2AX_72hr, was analyzed with bidirectional fitting relative to DMSO as the negative control and baseline of activity. Using a type of viability reporter, measures of protein for gain or loss-of-signal activity can be used to understand the signaling at the pathway-level as they relate to the gene . Furthermore, this assay endpoint can be referred to as a primary readout, because this assay has produced multiple assay endpoints where this one serves a signaling function. To generalize the intended target to other relatable targets, this assay endpoint is annotated to the dna binding intended target family, where the subfamily is cellular response to DNA damage stimulus.
Cells were treated with dimethyl sulfoxide (DMSO) as a solvent control at a final concentration of 0.5% v/v or with compounds in DMSO with a resulting final DMSO concentration of 0.5% v/v. Compound treatment was done at concentrations of 0.39, 0.78, 1.56, 3.12, 6.24, 12.5, 25, 50, 100, and 200 uM in duplicate on each plate. Cells were treated with compounds for 1, 24, or 72 hr. Carbonyl […] m-chloro-phenylhydrazone (CCCP) and taxol were used as positive controls for mitochondrial function and cytoskeletal stability, respectively; DMSO served as the negative control for this experiment. Cells were fixed by the direct addition of 50 uL formaldehyde in Hank's Balanced Salt Solution (HBSS) to a final concentration of 3.7%. After incubation in the fixation medium for 30 min at room temperature (293-298 K), cells were rinsed twice with HBSS and treated with cell permeabilization buffer (16 uL of 0.5% Triton X-100) for 10 min at room temperature (293-298 K) before labeling. For mitochondrial membrane potential and mitochondrial measurements, pre-fixed cells were incubated with 50 uL of MitoTracker Red CMXRos (Invitrogen) at a concentration of 250 nM for 30 min before fixation. In the remaining cases, post-fixed cells were labeled by incubation with a multiplexed mixture of primary antibodies in HBSS for 60 min at room temperature (293-298 K) to detect immunoreactivity of c-Jun (1:500), phospho-histone H3 (1:100), phospho-histone H2A.x (1:200), p53 (1:400), alpha-tubulin (1:200) and Hoechst 33342 (2 ug/mL). Cells were labeled for multiplexed imaging on two separate plates: a) Hoechst 33342, MitoTracker Red, phospho-histone H3, and alpha-tubulin, and b) Hoechst 33342, phospho-histone H2A.x, and c-Jun. A final rinse with HBSS (50 uL) was performed before analysis. The primary and secondary antibodies for the proteins were phospho-histone H3 (rabbit anti-phospho-histone H3 and FITC-donkey anti-rabbit IgG), phospho-histone H2A.x (mouse anti-phospho-histone H2A.x and FITC-donkey anti-mouse IgG), c-Jun (rabbit anti-phospho-c-Jun and Cy3-donkey anti-rabbit IgG), p53 (sheep anti-p53 and Cy5-donkey anti-sheep IgG), alpha-tubulin (mouse anti-alpha-tubulin and Cy5-donkey anti-mouse IgG). These antibodies are available as the CellCiphr HepG2 assay kit (Millipore).Digital images of each well were captured using a Cellomics ArrayScan VTI (Thermo Scientific Cellomics) (0.8 NA objective, 0.63x optical coupler, and XF-93 filter set) at 20x magnification. The images were acquired using the autofocus feature of the ArrayScan instrument, which entails the following steps. First, the camera focuses on channel 1 (Hoechst 33342), where nuclei are identified. Second, a Z offset of 1 um is used for capturing mitochondria (MitoTracker Red). […]

**Q.** Which AC50 does the source give for CCN(CC)C(=O)c1cc(S(=O)(=O)Cc2ccccc2)c(N2CCC(c3ccccc3)CC2)cc1N(CC)CCN(C)C here?
**A.** Its AC50 is 0.876 µM (active).

**Q.** Which AC50 does the source give for NC(=O)c1nc(-c2cccc(-c3cc(F)ccc3OCC(F)(F)C(F)(F)F)c2)n[nH]1 here?
**A.** Its AC50 is 111 µM (active).

**Q.** Which outcome does the source give for Cc1ccc(C(C)C)cc1 here?
**A.** The outcome was “inactive”.

**Q.** With CCCCCCCCN(C)CCCCCCCC as the molecule, how does the outcome read?
**A.** The outcome was “inactive”.

**Q.** With O=C(O)Cc1cc(I)c(Oc2ccc(O)c(I)c2)c(I)c1 as the molecule, how does the outcome read?
**A.** The outcome was “inactive”.

**Q.** For COc1cccc([C@H](O)C2CCN(CCc3ccc(F)cc3)CC2)c1OC, which outcome is on record?
**A.** The outcome was “inactive”.

**Q.** Which outcome does the source give for CC(C)(C)c1csc(-c2cc3cc(OCc4ccccc4CC(=O)O)ccc3o2)n1 here?
**A.** The outcome was “inactive”.

**Q.** With Oc1ccccc1 as the molecule, how does the outcome read?
**A.** The outcome was “inactive”.

**Q.** For COc1ccc2cc(S(=O)(=O)N[C@H](CC(=O)N[C@H](Cc3ccc(CN4[C@H](C)CCC[C@@H]4C)cc3)C(=O)N(C)C(C)C)c3ccc4c(c3)OCO4)ccc2c1, which AC50 is on record?
**A.** The AC50 was 13.7 µM (active).

**Q.** With CCCCOC(=O)c1ccc(O)cc1 as the molecule, how does the outcome read?
**A.** The outcome was “inactive”.

**Q.** With CN(C)C(=O)C1(N2CCCCC2)CCN(CC[C@@]2(c3ccc(Cl)c(Cl)c3)CN(C(=O)c3ccccc3)CCO2)CC1 as the molecule, how does the AC50 read?
**A.** Its AC50 is 12.3 µM (active).

**Q.** For O=c1c(-c2ccc(O)cc2)coc2cc(O)cc(O)c12, which outcome is on record?
**A.** The outcome was “inactive”.

**Q.** Which AC50 does the source give for CCN(Cc1cccnc1)C(=O)c1cccc(Cl)c1[C@]1(C)C(=O)N(Cc2ccc(OC)cc2OC)c2ccc(Cl)cc21 here?
**A.** The AC50 was 20.3 µM (active).

**Q.** Which AC50 does the source give for O=c1[nH]sc2ccccc12 here?
**A.** The AC50 was 46.1 µM (active).

**Q.** Which outcome does the source give for CC1(C)NC(=O)N(c2ccc([N+](=O)[O-])c(C(F)(F)F)c2)C1=O here?
**A.** Its outcome is “inactive”.

**Q.** Which outcome does the source give for CC(O)CC(C)(C)O (stereo not given) here?
**A.** The outcome was “inactive”.

**Q.** For Clc1cc(Cl)c2c(c1)N=C1CCCCCN1C2, which outcome is on record?
**A.** The outcome was “inactive”.

**Q.** With CC(C)(c1cc(Br)c(O)c(Br)c1)c1cc(Br)c(O)c(Br)c1 as the molecule, how does the AC50 read?
**A.** Its AC50 is 63.3 µM (active).

**Q.** For Cc1ccc2oc(CN(Cc3ccccc3)C(=O)Nc3c(F)cc(F)cc3F)c(-c3ccc(Cl)cc3)c2c1, which outcome is on record?
**A.** Its outcome is “inactive”.

**Q.** With Cc1occc1C(=O)Nc1ccc(C(=O)N2CCC(F)(F)/C(=C\C(=O)N3CCC(N4CCCCC4)CC3)c3ccccc32)cc1 as the molecule, how does the outcome read?
**A.** The outcome was “inactive”.

**Q.** With CN(C)c1ccc(C(=C2C=CC(=[N+](C)C)C=C2)c2ccc(N(C)C)cc2)cc1 as the molecule, how does the AC50 read?
**A.** The AC50 was 4.24 µM (active).

**Q.** Which outcome does the source give for Cc1oc2c(NC(=O)c3c(Cl)cccc3Cl)cccc2c1C(C)(C)O here?
**A.** The outcome was “inactive”.

**Q.** For CC/C(=C(/CC)c1ccc(O)cc1)c1ccc(O)cc1, which AC50 is on record?
**A.** The AC50 was 68 µM (active).

**Q.** With OCCO as the molecule, how does the outcome read?
**A.** The outcome was “inactive”.

**Q.** For CO[C@H]1/C=C/O[C@@]2(C)Oc3c(C)c(O)c4c(O)c(c(/C=N/N5CCN(C)CC5)c(O)c4c3C2=O)NC(=O)/C(C)=C\C=C\[C@H](C)[C@H](O)[C@@H](C)[C@@H](O)[C@@H](C)[C@H](OC(C)=O)[C@@H]1C, which outcome is on record?
**A.** The outcome was “inactive”.

**Q.** Which AC50 does the source give for Cc1cc(F)ccc1-c1cc(N2CC[C@@H](O)[C@H]2CO)ncc1N(C)C(=O)C(C)(C)c1cc(C(F)(F)F)cc(C(F)(F)F)c1 here?
**A.** The AC50 was 57.7 µM (active).

**Q.** Which outcome does the source give for COCC(C)OCC(C)OCC(C)O (stereo not given) here?
**A.** The outcome was “inactive”.

**Q.** With Cc1cn([C@H]2C[C@H](N=[N+]=[N-])[C@@H](CO)O2)c(=O)[nH]c1=O as the molecule, how does the outcome read?
**A.** The outcome was “inactive”.

**Q.** For CCCC(=O)OCCC(C)C, which outcome is on record?
**A.** Its outcome is “inactive”.

**Q.** With CC[C@@H]1C[C@H](N(Cc2cc(C(F)(F)F)cc(C(F)(F)F)c2)C(C)=O)c2cc(C(F)(F)F)ccc2N1C(=O)OC(C)C as the molecule, how does the outcome read?
**A.** The outcome was “inactive”.

**Q.** Which outcome does the source give for CN1C(=O)CC[C@H]1c1cccnc1 here?
**A.** Its outcome is “inactive”.

**Q.** Which outcome does the source give for O=C(OCCCCCCOC(=O)c1ccccc1)c1ccccc1 here?
**A.** The outcome was “inactive”.

**Q.** For CCO[Si](CCCNC(N)=O)(OCC)OCC, which outcome is on record?
**A.** Its outcome is “inactive”.

**Q.** For NCc1cccc(C2CCN(C(=O)c3ccc(C#Cc4ccccc4F)o3)CC2)c1, which AC50 is on record?
**A.** The AC50 was 17.7 µM (active).

**Q.** For O=C(O)Cn1c(=O)n(Cc2ccc(Br)cc2F)c(=O)c2ccc(Cl)cc21, which outcome is on record?
**A.** Its outcome is “inactive”.

**Q.** For Oc1ccc2ccccc2c1, which outcome is on record?
**A.** Its outcome is “inactive”.

**Q.** With CCCCCCCCOc1ccc(C(=O)c2ccccc2)c(O)c1 as the molecule, how does the outcome read?
**A.** Its outcome is “inactive”.

**Q.** Which outcome does the source give for CC(C)(O)c1ccc(CNC(=O)c2cccnc2Oc2ccc3nonc3c2)cc1 here?
**A.** Its outcome is “inactive”.

**Q.** With O=C(Nc1ccc(Cl)cc1)Nc1ccc(Cl)c(Cl)c1 as the molecule, how does the AC50 read?
**A.** Its AC50 is 6.38 µM (active).

**Q.** Which AC50 does the source give for CC(=O)N1CCN(c2ccc(OC[C@H]3CO[C@](Cn4ccnc4)(c4ccc(Cl)cc4Cl)O3)cc2)CC1 here?
**A.** The AC50 was 32.3 µM (active).
